Laboratory results taken from PubChem BioAssay AID687036 (The Scripps Research Institute Molecular Screening Center, 2013).
Hit rate of the full screen: of about 3,300 compounds, about 1,400 (42%) were called active.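 Rule for the calls: active = mean inhibition across replicates above the hit cutoff derived for the earlier primary screen (cut at about 22% in these data); inactive = the rest.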 The set was probably picked from earlier hits. Many of the other results were omitted from the sample, so actives are more common in it than they were.

These compounds were tested against Protein arginine N-methyltransferase 1 (Homo sapiens) (UniProt Q99873) (assay: human PRMT1 activity-probe blockers, retest – biochemical, fluorescence polarization, triplicate, confirmation (AID 687036)). Conditions: recombinant His-PRMT1, activity-based probe fluorescence polarization; at 2.79 µM; hits give high values.
Protein arginine N-methyltransferase 1 (Homo sapiens), sequence (Q99873 whole entry, looked up): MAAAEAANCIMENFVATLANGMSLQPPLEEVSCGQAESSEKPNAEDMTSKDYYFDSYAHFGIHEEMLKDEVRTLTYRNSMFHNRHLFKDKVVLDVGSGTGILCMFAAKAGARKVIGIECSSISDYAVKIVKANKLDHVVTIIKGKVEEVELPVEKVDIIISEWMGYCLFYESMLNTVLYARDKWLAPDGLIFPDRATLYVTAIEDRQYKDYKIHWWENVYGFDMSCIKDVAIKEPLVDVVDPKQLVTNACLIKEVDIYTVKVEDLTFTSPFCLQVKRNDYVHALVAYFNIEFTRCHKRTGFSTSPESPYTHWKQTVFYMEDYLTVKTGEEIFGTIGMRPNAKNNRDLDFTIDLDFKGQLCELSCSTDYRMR

Row | SMILES | inhibition
1 | COc1ccc(N2C(=O)/C(=C/c3ccco3)C(=O)NC2=S)cc1 | 75.2% (active)
2 | O=C1NC(=O)N(Cc2ccco2)C(=O)/C1=C\c1ccc(-c2ccc(F)cc2)o1 | 52.9% (active)
3 | Cc1cc(N2CCNC[C@@H]2C)ccc1N1CC[C@H](O)C1 | 4.59% (inactive)
4 | Cc1cc(/C=C2/C(=O)NC(=O)N(Cc3ccco3)C2=O)c(C)n1-c1ccc(C(=O)O)cc1 | -1.23% (inactive)
5 | O=C1N=c2ccccc2=C/C1=C\c1c(O)[nH]c(=S)[nH]c1=O | 55.4% (active)
6 | CCOC(=O)CC(SP1(=S)OCC2(CCCCO2)C(C2CCCCO2)O1)C(=O)OCC (stereo unspecified) | 60.2% (active)
